The labels stand for the following.
B1: ENSMUSG00000061578.1419|Ksr2|3:7;229:233 (ssRNA)
RNA: GGGAGUUCUACAGUCCGACGAUCGCUUCGAUAUCCGCAUGCUAAUCAUACAUCUUGAUUCUCCAUUUUCCUUCUGGACCACAUGUCUCUUCCUUUUCCUUUUUAGAUCUGUCUUGCUCUCUGUCUCUCUCACUCAUUGCCAACAUGUUGCUGGGAAAGAAUAUUUGAUUUAGAUGCCAAUCAGGAAGGCAAGUAGGAUGGAUGGAUGAGUGAGUGGAUAGGUAGGUAUAUAAAUGGAUGGAUGGGUGAUGGAUGGGUAAAUGAAUGGAUAGCAUACUGAAUGAAUGGAUGAUGGAUGAAUGGACUCUUGCGGUCGCACUAGUGUGGAAUUCUCGGGUGUCAAGG
B2: ENSMUSG00000029636.450|Wasf3 (ssRNA)
RNA: GGGAGUUCUACAGUCCGACGAUCGCUUCGAUAUCCGCAUGCUAGAUGGAUGGAUGAGUGGAUGGAUAAUAGGUUGAUGGGUGGAUAGGUAGAUGAGUGAAUAGAUAGAUAUAGAUCAGUGGGAGGAUUGGAAAGUAGGUGAAUGAAUGGAUGGCAGAUAGAUGGAUCAAUUACAGAUGGAUGGAUGCAUGGAAUAGAUAGGUGGAUGGGUGGUGGCUAGAAGGUGCCUGAGUCUGCACAUCACUGCACUGAGAAGGCAAAUGAGUACAUUAUACUAUUAGCACCAAACCCCAAGCUUCAGUAUCUCUUGCGGUCGCACUAGUGUGGAAUUCUCGGGUGUCAAGG
B3: ENSMUSG00000029636.443|Wasf3 (ssRNA)
RNA: GGGAGUUCUACAGUCCGACGAUCGCUUCGAUAUCCGCAUGCUAGUGGGUGGAUUCAUGAUGGAUGGAUGGAUGGAUGGAUGGAUGGAUGGAUGGAUGAGUGGAUGGAUAAUAGGUUGAUGGGUGGAUAGGUAGAUGAGUGAAUAGAUAGAUAUAGAUCAGUGGGAGGAUUGGAAAGUAGGUGAAUGAAUGGAUGGCAGAUAGAUGGAUCAAUUACAGAUGGAUGGAUGCAUGGAAUAGAUAGGUGGAUGGGUGGUGGCUAGAAGGUGCCUGAGUCUGCACAUCACUGCACUGAGAAGGCAAAUCUCUUGCGGUCGCACUAGUGUGGAAUUCUCGGGUGUCAAGG
B4: ENSMUSG00000029636.444|Wasf3 (ssRNA)
RNA: GGGAGUUCUACAGUCCGACGAUCGCUUCGAUAUCCGCAUGCUAGGAUUCAUGAUGGAUGGAUGGAUGGAUGGAUGGAUGGAUGGAUGGAUGAGUGGAUGGAUAAUAGGUUGAUGGGUGGAUAGGUAGAUGAGUGAAUAGAUAGAUAUAGAUCAGUGGGAGGAUUGGAAAGUAGGUGAAUGAAUGGAUGGCAGAUAGAUGGAUCAAUUACAGAUGGAUGGAUGCAUGGAAUAGAUAGGUGGAUGGGUGGUGGCUAGAAGGUGCCUGAGUCUGCACAUCACUGCACUGAGAAGGCAAAUGAGUACCUCUUGCGGUCGCACUAGUGUGGAAUUCUCGGGUGUCAAGG
B5: ENSMUSG00000029636.451|Wasf3 (ssRNA)
RNA: GGGAGUUCUACAGUCCGACGAUCGCUUCGAUAUCCGCAUGCUAUGGAUGAGUGGAUGGAUAAUAGGUUGAUGGGUGGAUAGGUAGAUGAGUGAAUAGAUAGAUAUAGAUCAGUGGGAGGAUUGGAAAGUAGGUGAAUGAAUGGAUGGCAGAUAGAUGGAUCAAUUACAGAUGGAUGGAUGCAUGGAAUAGAUAGGUGGAUGGGUGGUGGCUAGAAGGUGCCUGAGUCUGCACAUCACUGCACUGAGAAGGCAAAUGAGUACAUUAUACUAUUAGCACCAAACCCCAAGCUUCAGUAUUUAGAUCUCUUGCGGUCGCACUAGUGUGGAAUUCUCGGGUGUCAAGG
B6: ENSMUSG00000029636.441|Wasf3 (ssRNA)
RNA: GGGAGUUCUACAGUCCGACGAUCGCUUCGAUAUCCGCAUGCUAGUGGAUGGUUGAGUGGGUGGAUUCAUGAUGGAUGGAUGGAUGGAUGGAUGGAUGGAUGGAUGGAUGAGUGGAUGGAUAAUAGGUUGAUGGGUGGAUAGGUAGAUGAGUGAAUAGAUAGAUAUAGAUCAGUGGGAGGAUUGGAAAGUAGGUGAAUGAAUGGAUGGCAGAUAGAUGGAUCAAUUACAGAUGGAUGGAUGCAUGGAAUAGAUAGGUGGAUGGGUGGUGGCUAGAAGGUGCCUGAGUCUGCACAUCACUGCACUCUCUUGCGGUCGCACUAGUGUGGAAUUCUCGGGUGUCAAGG
B7: ENSMUSG00000029636.439|Wasf3 (ssRNA)
RNA: GGGAGUUCUACAGUCCGACGAUCGCUUCGAUAUCCGCAUGCUAGGAUGAUAGGUGGUGGAUGGUUGAGUGGGUGGAUUCAUGAUGGAUGGAUGGAUGGAUGGAUGGAUGGAUGGAUGGAUGAGUGGAUGGAUAAUAGGUUGAUGGGUGGAUAGGUAGAUGAGUGAAUAGAUAGAUAUAGAUCAGUGGGAGGAUUGGAAAGUAGGUGAAUGAAUGGAUGGCAGAUAGAUGGAUCAAUUACAGAUGGAUGGAUGCAUGGAAUAGAUAGGUGGAUGGGUGGUGGCUAGAAGGUGCCUGAGUCUGCACUCUUGCGGUCGCACUAGUGUGGAAUUCUCGGGUGUCAAGG
B8: ENSMUSG00000029636.449|Wasf3 (ssRNA)
RNA: GGGAGUUCUACAGUCCGACGAUCGCUUCGAUAUCCGCAUGCUAUGGAUGGAUGGAUGGAUGAGUGGAUGGAUAAUAGGUUGAUGGGUGGAUAGGUAGAUGAGUGAAUAGAUAGAUAUAGAUCAGUGGGAGGAUUGGAAAGUAGGUGAAUGAAUGGAUGGCAGAUAGAUGGAUCAAUUACAGAUGGAUGGAUGCAUGGAAUAGAUAGGUGGAUGGGUGGUGGCUAGAAGGUGCCUGAGUCUGCACAUCACUGCACUGAGAAGGCAAAUGAGUACAUUAUACUAUUAGCACCAAACCCCAAGCUUCUCUUGCGGUCGCACUAGUGUGGAAUUCUCGGGUGUCAAGG
B9: ENSMUSG00000029636.446|Wasf3 (ssRNA)
RNA: GGGAGUUCUACAGUCCGACGAUCGCUUCGAUAUCCGCAUGCUAGAUGGAUGGAUGGAUGGAUGGAUGGAUGGAUGGAUGAGUGGAUGGAUAAUAGGUUGAUGGGUGGAUAGGUAGAUGAGUGAAUAGAUAGAUAUAGAUCAGUGGGAGGAUUGGAAAGUAGGUGAAUGAAUGGAUGGCAGAUAGAUGGAUCAAUUACAGAUGGAUGGAUGCAUGGAAUAGAUAGGUGGAUGGGUGGUGGCUAGAAGGUGCCUGAGUCUGCACAUCACUGCACUGAGAAGGCAAAUGAGUACAUUAUACUAUUACUCUUGCGGUCGCACUAGUGUGGAAUUCUCGGGUGUCAAGG
B10: ENSMUSG00000029636.445|Wasf3 (ssRNA)
RNA: GGGAGUUCUACAGUCCGACGAUCGCUUCGAUAUCCGCAUGCUAAUGAUGGAUGGAUGGAUGGAUGGAUGGAUGGAUGGAUGGAUGAGUGGAUGGAUAAUAGGUUGAUGGGUGGAUAGGUAGAUGAGUGAAUAGAUAGAUAUAGAUCAGUGGGAGGAUUGGAAAGUAGGUGAAUGAAUGGAUGGCAGAUAGAUGGAUCAAUUACAGAUGGAUGGAUGCAUGGAAUAGAUAGGUGGAUGGGUGGUGGCUAGAAGGUGCCUGAGUCUGCACAUCACUGCACUGAGAAGGCAAAUGAGUACAUUAUACUCUUGCGGUCGCACUAGUGUGGAAUUCUCGGGUGUCAAGG
B11: ENSMUSG00000029636.440|Wasf3 (ssRNA)
RNA: GGGAGUUCUACAGUCCGACGAUCGCUUCGAUAUCCGCAUGCUAUAGGUGGUGGAUGGUUGAGUGGGUGGAUUCAUGAUGGAUGGAUGGAUGGAUGGAUGGAUGGAUGGAUGGAUGAGUGGAUGGAUAAUAGGUUGAUGGGUGGAUAGGUAGAUGAGUGAAUAGAUAGAUAUAGAUCAGUGGGAGGAUUGGAAAGUAGGUGAAUGAAUGGAUGGCAGAUAGAUGGAUCAAUUACAGAUGGAUGGAUGCAUGGAAUAGAUAGGUGGAUGGGUGGUGGCUAGAAGGUGCCUGAGUCUGCACAUCACCUCUUGCGGUCGCACUAGUGUGGAAUUCUCGGGUGUCAAGG
B12: ENSMUSG00000029636.438|Wasf3 (ssRNA)
RNA: GGGAGUUCUACAGUCCGACGAUCGCUUCGAUAUCCGCAUGCUAGUGAAUGGAUGAUAGGUGGUGGAUGGUUGAGUGGGUGGAUUCAUGAUGGAUGGAUGGAUGGAUGGAUGGAUGGAUGGAUGGAUGAGUGGAUGGAUAAUAGGUUGAUGGGUGGAUAGGUAGAUGAGUGAAUAGAUAGAUAUAGAUCAGUGGGAGGAUUGGAAAGUAGGUGAAUGAAUGGAUGGCAGAUAGAUGGAUCAAUUACAGAUGGAUGGAUGCAUGGAAUAGAUAGGUGGAUGGGUGGUGGCUAGAAGGUGCCUGAGCUCUUGCGGUCGCACUAGUGUGGAAUUCUCGGGUGUCAAGG
B13: ENSMUSG00000029636.442|Wasf3 (ssRNA)
RNA: GGGAGUUCUACAGUCCGACGAUCGCUUCGAUAUCCGCAUGCUAGGUUGAGUGGGUGGAUUCAUGAUGGAUGGAUGGAUGGAUGGAUGGAUGGAUGGAUGGAUGAGUGGAUGGAUAAUAGGUUGAUGGGUGGAUAGGUAGAUGAGUGAAUAGAUAGAUAUAGAUCAGUGGGAGGAUUGGAAAGUAGGUGAAUGAAUGGAUGGCAGAUAGAUGGAUCAAUUACAGAUGGAUGGAUGCAUGGAAUAGAUAGGUGGAUGGGUGGUGGCUAGAAGGUGCCUGAGUCUGCACAUCACUGCACUGAGAAGCUCUUGCGGUCGCACUAGUGUGGAAUUCUCGGGUGUCAAGG

Whole data set: some 9,900 sequences, median “r (bound/input frequency ratio)” near 0.7, cut for the highest 2% near 6.5. This is one part of a sample in which the highest values are shown more often than they occur.

The assay deals with TDP-43 (Homo sapiens, UniProt Q13148 1-414). The assay is described as follows: RNA Bind-n-Seq with designed 260-mer pool; 25 mM Tris-HCl, 150 mM KCl, 3 mM MgCl2, BSA (printed 500 mg/mL), 20 units/mL SUPERase IN; pH not stated; 500 nM RNA pool, 1 h, 4 C; TDP-43 5, 50, 500 nM; high values mean tight binding. The note with it: protein: recombinant; tags: SBP (GST cleaved off with PreScission; pGEX-GST-SBP). The method in brief: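 The incubation lasted 1 h at 4 °C and used 500 nM of an in vitro-transcribed 260-nt 3′ UTR oligo pool with recombinant SBP-tagged TDP-43 at 5, 50 or 500 nM immobilized on streptavidin beads. It took place in 25 mM Tris-HCl, 150 mM KCl, 3 mM MgCl2, BSA and SUPERase IN. Bound RNA was washed, eluted with biotin, converted to cDNA, PCR-amplified and sequenced to give R, each oligo's normalized abundance in the bound sample divided by that in input. Two independent protein batches provided the duplicates.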
TDP-43, sequence (Q13148 whole entry): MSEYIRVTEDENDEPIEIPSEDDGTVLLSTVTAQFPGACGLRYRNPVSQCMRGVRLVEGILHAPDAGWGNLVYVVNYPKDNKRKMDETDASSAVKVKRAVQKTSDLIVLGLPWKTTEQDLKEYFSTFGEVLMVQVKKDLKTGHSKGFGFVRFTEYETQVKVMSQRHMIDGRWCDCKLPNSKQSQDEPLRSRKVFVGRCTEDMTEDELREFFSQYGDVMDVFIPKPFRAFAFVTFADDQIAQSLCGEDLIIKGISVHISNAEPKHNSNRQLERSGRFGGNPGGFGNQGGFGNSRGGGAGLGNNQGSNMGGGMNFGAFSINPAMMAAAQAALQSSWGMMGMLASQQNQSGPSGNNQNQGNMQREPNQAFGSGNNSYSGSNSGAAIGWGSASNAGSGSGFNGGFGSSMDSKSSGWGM
With B1, the binding signal is 2.26 R (bound/input frequency ratio). Next, B2: 6.13 R (bound/input frequency ratio). For B3 the value was 5.07 R (bound/input frequency ratio); for B4, 4.6 R (bound/input frequency ratio). Next, B5: 4.65 R (bound/input frequency ratio); B6: 7.11 R (bound/input frequency ratio); B7: 5.9 R (bound/input frequency ratio). Consider B8, for which the binding signal is 6.51 R (bound/input frequency ratio).

As to B9, the binding signal was 4.56 R (bound/input frequency ratio). For B10 the value was 5.13 R (bound/input frequency ratio). For B11 the value was 7.49 R (bound/input frequency ratio). Next, B12: 8.37 R (bound/input frequency ratio); B13: 5.86 R (bound/input frequency ratio).

These data come from paper PMC12864922, “TDP-43 directly inhibits mRNA accumulation in neurites through modulation of mRNA stability”.
